Holding throughout (test): NCI-60 one-dose screen, 48 h (100 = growth as untreated, 0 = no growth, -100 = all killed)
In one experiment the test system is HCT-15 colon. As to conditions: 10 µM.
The test system of the next experiment is HT29 colon. To be noted: 10 µM.
The next experiment relates to SNB-75 CNS. As to conditions: 10 µM.
Another experiment relates to SNB-19 CNS. To be noted: 10 µM.
For the next experiment, the system named is U251 CNS. As to conditions: 10 µM.
A further experiment relates to PC-3 prostate. To be noted: 10 µM.
A further experiment concerns SK-MEL-5 melanoma. To be noted: 10 µM.
In a further experiment the test system is UACC-62 melanoma. As to conditions: 10 µM unless noted.
A further experiment concerns LOX IMVI melanoma. As to conditions: 10 µM.
A further experiment concerns SK-MEL-28 melanoma. As to conditions: 10 µM.

The panel holds about 83,000 compounds, 20% with a hit somewhere; the sample as a whole holds those more often.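 Note: values are percent growth. 100 is the growth of untreated cells, values between 100 and 0 indicate rising inhibition; between -100 and 0 indicates cell death.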 A number with no mark means an inactive call. Active and inactive are the calls of the source. How the source made its calls: active means growth percent below 10; inactive means the rest.

On to `CC(=O)c1cc2c(cc1F)C(C)(C)CCC2(C)C`, for which the growth was 100% with HCT-15 colon; 106% in the experiment with HT29 colon; 84.8% with SNB-75 CNS; 102% with SNB-19 CNS; 104% in the experiment on U251 CNS; 95.6% in the experiment on PC-3 prostate. Further, the growth is 102% in the experiment on SK-MEL-5 melanoma, 97.1% in the experiment with UACC-62 melanoma, 96% in the experiment with LOX IMVI melanoma and 107% in the experiment on SK-MEL-28 melanoma.

On to `S=c1nn[nH]c2ccccc12`, for which the growth in the experiment with HCT-15 colon is 103%; in the experiment with HT29 colon, 112%; in the experiment with SNB-75 CNS it was 96.4%; in the experiment on SNB-19 CNS it was 95.9%; with U251 CNS, 103%; in the experiment on PC-3 prostate, 98.1%. The growth with SK-MEL-5 melanoma was 97.9%; in the experiment on UACC-62 melanoma it was 99.2%; in the experiment with LOX IMVI melanoma, 93.6%; with SK-MEL-28 melanoma it was 126%.

Consider `COc1cc2nc3cc([N+](=O)[O-])ccc3c(Cl)c2cc1OC`, for which the growth is 94.6% with HCT-15 colon; 105% in the experiment with HT29 colon; 104% in the experiment on SNB-75 CNS; 106% in the experiment on SNB-19 CNS; 89.1% in the experiment on U251 CNS; 90.9% in the experiment with PC-3 prostate. Besides, the growth was 99.1% in the experiment on SK-MEL-5 melanoma, 74.8% in the experiment with UACC-62 melanoma, 105% in the experiment with LOX IMVI melanoma and 108% in the experiment with SK-MEL-28 melanoma.

In the case of `O=C(NC1CCCCC1)OCc1c(COC(=O)NC2CCCCC2)c(-c2ccc(Cl)c(Cl)c2)n2c1CCC2`, the growth with HCT-15 colon is 33.6%; with HT29 colon it was 26.7%; with SNB-75 CNS, 15.7%; in the experiment with SNB-19 CNS, 44.5%; with U251 CNS it was 29.4%; with PC-3 prostate, 55.1%. Further, the growth in the experiment on SK-MEL-5 melanoma was 41.6%; in the experiment on UACC-62 melanoma, 9.04% (active); in the experiment on LOX IMVI melanoma, 13.3%; in the experiment on SK-MEL-28 melanoma, 75.6%.

Consider `O=C(O)CCC(=O)OC(C1CO1)C(OC(=O)CCC(=O)O)C1CO1` (stereo not given), for which the growth in the experiment with HCT-15 colon is 97.9%; in the experiment on HT29 colon it was 100%; in the experiment on SNB-75 CNS, 94.7%; with SNB-19 CNS, 111%; in the experiment on U251 CNS, 95.7%; with PC-3 prostate it was 96.3%. Moreover, the growth is 98.8% with SK-MEL-5 melanoma, 111% in the experiment with UACC-62 melanoma, 97.1% in the experiment on LOX IMVI melanoma and 110% in the experiment with SK-MEL-28 melanoma.

For the compound `c1ccc2c(N3CCCCC3)ncnc2c1`, the growth in the experiment on HCT-15 colon is 99.6%; with HT29 colon, 76.2%; in the experiment with SNB-75 CNS, 140%; in the experiment with SNB-19 CNS it was 99.4%; in the experiment with U251 CNS it was 93%; in the experiment with PC-3 prostate it was 87.3%. Moreover, the growth in the experiment with SK-MEL-5 melanoma is 91.8%; with UACC-62 melanoma it was 91.3%; in the experiment on LOX IMVI melanoma, 92.8%; in the experiment with SK-MEL-28 melanoma, 115%.

`O=c1[nH]c(O)c(/C=C2/C=Nc3ccccc32)[nH]1`: the growth is 81.2% in the experiment with HCT-15 colon; 95.3% in the experiment on HT29 colon; 77.4% with SNB-75 CNS; 104% in the experiment with SNB-19 CNS; 103% in the experiment with U251 CNS; 83.4% with PC-3 prostate. Also, the growth in the experiment on SK-MEL-5 melanoma is 91.2%; in the experiment on UACC-62 melanoma it was 95.7%; in the experiment on LOX IMVI melanoma it was 96.6%; in the experiment with SK-MEL-28 melanoma, 111%.

Regarding `NC(CSC(c1ccccc1)(c1ccccc1)c1ccccc1)C(=O)O` (stereo not given), the growth is 34.3% with HCT-15 colon; 14% in the experiment with HT29 colon; 64.9% in the experiment with SNB-75 CNS; 49.8% in the experiment on SNB-19 CNS; 14.1% in the experiment on U251 CNS; 19.7% with PC-3 prostate. Moreover, the growth with SK-MEL-5 melanoma was 26.3%; in the experiment on UACC-62 melanoma it was 48%; in the experiment on LOX IMVI melanoma it was 38.2%; with SK-MEL-28 melanoma, 57.9%.

Consider `CC1NC(=O)NC1CCCCCC(=O)O` (stereo not given), for which the growth in the experiment on HCT-15 colon was 98.4%; in the experiment on HT29 colon it was 102%; in the experiment with SNB-75 CNS, 94%; in the experiment on SNB-19 CNS it was 99.8%; in the experiment with U251 CNS it was 94.5%; in the experiment on PC-3 prostate, 86.4%. In addition, the growth was 102% with SK-MEL-5 melanoma, 96.7% in the experiment with UACC-62 melanoma, 93.3% in the experiment on LOX IMVI melanoma and 115% in the experiment on SK-MEL-28 melanoma.

For the compound `O=C(O)c1ccc(S(=O)(=O)O)cc1`, the growth in the experiment with HCT-15 colon was 102%; in the experiment with HT29 colon, 107%; in the experiment with SNB-75 CNS, 94.9%; in the experiment on SNB-19 CNS it was 106%; with U251 CNS, 103%; with PC-3 prostate, 88.2%. Further, the growth is 110% in the experiment with SK-MEL-5 melanoma, 102% in the experiment with UACC-62 melanoma, 97.3% with LOX IMVI melanoma and 109% in the experiment with SK-MEL-28 melanoma.

For the compound `CC(=O)Oc1ccc(Br)cc1C(=O)O`, the growth is 102% in the experiment on HCT-15 colon; 107% in the experiment on HT29 colon; 101% with SNB-75 CNS; 95% with SNB-19 CNS; 105% in the experiment with U251 CNS; 92.2% in the experiment on PC-3 prostate. The growth in the experiment with SK-MEL-5 melanoma is 104%; in the experiment on UACC-62 melanoma, 98.6%; with LOX IMVI melanoma, 94.6%; in the experiment on SK-MEL-28 melanoma, 124%.

Take `O=C1Cc2cc(O)ccc2O1`: the growth is 117% in the experiment with HCT-15 colon; 104% in the experiment with HT29 colon; 86% in the experiment on SNB-75 CNS; 107% with SNB-19 CNS; 103% in the experiment on U251 CNS; 107% with PC-3 prostate. In addition, the growth with SK-MEL-5 melanoma was 101%; with UACC-62 melanoma, 101%; in the experiment on LOX IMVI melanoma, 83.1%; with SK-MEL-28 melanoma, 108%.

On to `O=[N+]([O-])c1ccc(-c2ncc(-c3ccc(Br)cc3)o2)cc1`, for which the growth with HCT-15 colon was 96.5%; in the experiment on HT29 colon, 98.3%; in the experiment on SNB-75 CNS it was 122%; with SNB-19 CNS, 99.9%; with U251 CNS, 95.8%; with PC-3 prostate, 89.8%. The growth is 89.4% in the experiment on SK-MEL-5 melanoma, 93.3% in the experiment on UACC-62 melanoma, 104% in the experiment on LOX IMVI melanoma and 114% in the experiment on SK-MEL-28 melanoma.

For the compound `O=C(O)CSCSCC(=O)O`, the growth with HCT-15 colon was 98.7%; in the experiment on HT29 colon, 107%; in the experiment on SNB-75 CNS it was 77.2%; in the experiment with SNB-19 CNS, 96.6%; with U251 CNS, 94.3%; in the experiment with PC-3 prostate it was 103%. Further, the growth in the experiment on SK-MEL-5 melanoma was 103%; in the experiment with UACC-62 melanoma it was 100%; in the experiment on LOX IMVI melanoma, 97.3%; in the experiment on SK-MEL-28 melanoma, 97.8%.

`O=[N+]([O-])c1cccc2nsnc12`: the growth in the experiment with HCT-15 colon is 103%; in the experiment with HT29 colon it was 105%; in the experiment on SNB-75 CNS, 96.7%; with SNB-19 CNS, 98.4%; in the experiment on U251 CNS, 104%; in the experiment with PC-3 prostate, 97.3%. For the same compound, the growth in the experiment on SK-MEL-5 melanoma is 94.9%; with UACC-62 melanoma it was 105%; in the experiment on LOX IMVI melanoma, 99.7%; in the experiment on SK-MEL-28 melanoma, 114%.

The values are drawn from PubChem BioAssay (NCI).
